# Measurements taken from PubChem BioAssay (NCATS).
# Calls of active or inactive are those of the source. Calls come from the whole dose curve; as a rule, active = well fitted curve in the direction sought with a large enough effect; inconclusive = small, poorly fitted or top-dose-only effect, or another doubt; inactive = no such curve, though single readings can be large or run the other way.
# Target: Hexokinase-4 (Homo sapiens) + Glucokinase regulatory protein (Homo sapiens) (UniProt P35557+Q14397)
# Test: qHTS assay for inhibitors of recombinant human GCK-GKRP interaction: Diaphorase-coupled assay (AID 743205)
# Conditions: G6PDH/diaphorase resorufin fluorescence; series mostly up to 57.5 µM; activity change, positive = activation: at the top concentration
# Excerpt: Glucokinase (GCK) is a glucose sensor in hepatocytes and pancreatic beta-cells. Hepatic GCK is regulated by glucokinase regulatory protein (GKRP), which is predominantly localized to the liver. GKRP binds to GCK inhibiting its activity in the fasting state while in the presence of glucose the GKRP is displaced. There is an additional layer of regulation by fructose 1-phosphate and fructose 6-phosphate, which inhibit and enhance the GCK-GKRP interaction, respectively. GCK plays a role in glucose homeostasis and there is an interest in the development of strategies to activate GCK to lower blood glucose levels in type 2 diabetes. To date the majority of effort has focused on direct activation of GCK and the assays developed herein look to activate GCK by inhibiting its binding to GKRP. A compound that inhibits the interaction of GCK with GKRP could be important for the treatment of diabetes and can also be used as a tool compound to further elucidate GCK-GKRP biology. To that end, we have developed a sensitive HTS biochemical assay where in GCK activity is coupled to G6PDH and Diaphorase to interrogate the GCK-GKRP interaction. This assay was screened against a small compound library to look for modulators of activity.
# 2 uL of substrate (columns 1-48) are dispensed into Greiner, black solid-bottom 1536-well assay plates. Compounds (23 nL) are then transferred via Kalypsys pin tool equipped with 1536-pin array (10 nL slotted pins, V&P Scientific, San Diego, CA). The library compounds are in columns 5-48 and columns 1-4 serve as controls with DMSO in columns 1 and 3 and 26 mM 1:1.5 fold serial of gluckokinase activator (GKA-EMD) in column 2 and 26 mM of the glucokinase activator (GKA-EMD) in column 4. Following addition of compound and a 20 minute incubation, 1 uL of enzyme mix (GST-GCK, FLAG-GKRP and diaphorase) is added to columns 1, 2, 4-48 and 1 uL of no enzyme mix (FLAG-GKRP and diaphorase) is added to column 3 and the fluorescent product resorufin generated from resazurin was monitored on a Viewlux (PerkinElmer, Shelton, CT, USA) with excitation at 525 nm and emission at 590 nm in kinetic mode where the plate was read every minute for 30 minutes. The final concentration of reagents in the reaction are 25 mM Hepes pH 7.6, 25 mM KCl, 2 mM MgCl2, 1.4 mM 2-mercaptoethanol, 0.025% BSA, 0.01% Tween-20, 0.15 mM NADP+, 5 mM glucose, 0.4 mM ATP, 4 U/ml G6PDH, 0.1 mM resazurin, 10 nM GST-GCK, 10 nM FLAG-GKRP, diaphorase (0.1 mg/mL). Data are normalized to DMSO-treated control columns with (maximum signal) and without (minimum signal) enzyme.
# Hexokinase-4 (Homo sapiens) + Glucokinase regulatory protein (Homo sapiens), sequence (P35557 whole entry, looked up): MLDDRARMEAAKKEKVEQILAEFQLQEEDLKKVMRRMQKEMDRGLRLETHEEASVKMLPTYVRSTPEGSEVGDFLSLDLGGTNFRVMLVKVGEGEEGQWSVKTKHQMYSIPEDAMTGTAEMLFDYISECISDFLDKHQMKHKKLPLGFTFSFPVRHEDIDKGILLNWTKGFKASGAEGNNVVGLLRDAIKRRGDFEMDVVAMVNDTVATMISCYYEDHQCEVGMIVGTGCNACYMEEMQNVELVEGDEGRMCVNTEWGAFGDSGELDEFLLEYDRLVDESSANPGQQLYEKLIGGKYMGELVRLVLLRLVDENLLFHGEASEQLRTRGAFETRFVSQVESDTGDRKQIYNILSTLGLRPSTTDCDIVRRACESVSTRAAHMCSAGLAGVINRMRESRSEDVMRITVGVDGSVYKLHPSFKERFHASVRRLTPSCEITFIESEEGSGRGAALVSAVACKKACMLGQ
# Hexokinase-4 (Homo sapiens) + Glucokinase regulatory protein (Homo sapiens), sequence (Q14397 whole entry, looked up): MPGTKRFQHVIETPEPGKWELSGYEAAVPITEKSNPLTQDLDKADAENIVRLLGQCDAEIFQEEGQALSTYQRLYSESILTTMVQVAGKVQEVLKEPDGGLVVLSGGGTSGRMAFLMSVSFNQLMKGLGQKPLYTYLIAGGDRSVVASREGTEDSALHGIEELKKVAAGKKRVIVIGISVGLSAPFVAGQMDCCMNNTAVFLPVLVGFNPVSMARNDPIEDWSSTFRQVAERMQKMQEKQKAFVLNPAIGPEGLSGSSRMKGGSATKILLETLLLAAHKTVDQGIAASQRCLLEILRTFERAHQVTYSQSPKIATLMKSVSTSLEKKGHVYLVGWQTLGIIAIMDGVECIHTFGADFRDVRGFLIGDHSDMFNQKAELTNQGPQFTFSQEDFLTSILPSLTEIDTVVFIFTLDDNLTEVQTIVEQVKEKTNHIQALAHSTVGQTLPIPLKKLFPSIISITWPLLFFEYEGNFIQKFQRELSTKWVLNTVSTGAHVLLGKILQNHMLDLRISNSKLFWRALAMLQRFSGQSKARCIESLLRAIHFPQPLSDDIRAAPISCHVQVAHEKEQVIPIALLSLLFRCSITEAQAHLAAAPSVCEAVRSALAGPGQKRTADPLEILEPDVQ
Structure (SMILES),"activity change, positive = activation",outcome
CC(C)c1cccc(C(C)C)c1O,3.27% (inactive),–
O=P1(N(CCCl)CCCl)NCCCO1 (stereo not given),0.558% (inactive),–
Cc1ncsc1CCCl,-5.31% (inactive),–
CN1C(=O)CCS(=O)(=O)C1c1ccc(Cl)cc1 (stereo not given),-4.46% (inactive),–
O=C(CCCN1CCC2(CC1)C(=O)NCN2c1ccccc1)c1ccc(F)cc1,1.71% (inactive),–
COc1ccc2c(c1OC)C(=O)O[C@H]2[C@@H]1c2cc3c(cc2CCN1C)OCO3,-2.03% (inactive),–
CCCCC/C=C\C/C=C\C/C=C\C/C=C\CCCC(=O)NCC(=O)O,-1.57% (inactive),–
CCC1(c2ccc(N)cc2)CCC(=O)NC1=O (stereo not given),-3.23% (inactive),–
CC(C)(C)NCC(O)c1ccccc1Cl (stereo not given),-2.61% (inactive),–
CC(C)N(CCC(C(N)=O)(c1ccccc1)c1ccccn1)C(C)C (stereo not given),–,inactive
C=C(C)[C@H]1CN[C@H](C(=O)O)[C@H]1CC(=O)O,-2.88% (inactive),–
CC(NC(C)(C)C)C(=O)c1cccc(Cl)c1 (stereo not given),-1.63% (inactive),–
O=C(O)CCCc1ccc(N(CCCl)CCCl)cc1,-13.2% (inactive),–
O=c1[nH]oc2c1CCNC2,-0.294% (inactive),–
NCCc1ccc(O)cc1,-0.137% (inactive),–
